Inconclusive results are not listed. The source made the active and inactive calls. Unless noted, calls follow the shape of the dose curve; as a rule, active = well fitted curve in the direction sought with a large enough effect in the repeat runs; inconclusive = weak or mixed curves; inactive = no such curve, though single readings can be large; an effect the other way counts as inactive or inconclusive.
Experiments:
[1] = qHTS assay to identify small molecule agonists of the peroxisome proliferator-activated receptor delta (PPARd) signaling pathway - cell viability counter screen (AID 743211); also: nearly all actives have a fitted effect of over 55% in size
Outline: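 PPARd-bla HEK293H cells (3000/well) were pre-incubated 5 h at 37 C, then exposed to compound for 17 h at 37 C. After 2 h with LiveBLAzer substrate, CellTiter-Glo was added to the same wells; luminescence read after 30 min at room temperature.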

[2] = molecular target: Peroxisome proliferator-activated receptor delta (Homo sapiens) (UniProt Q03181); test: qHTS assay to identify small molecule agonists of the peroxisome proliferator-activated receptor delta (PPARd) signaling pathway (AID 743212; calls by dose curve)
Outline: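 Read-out: beta-lactamase FRET fluorescence after 2 h room-temperature incubation with LiveBLAzer B/G substrate. Cells were HEK293H carrying a UAS-bla reporter for PPARd, treated at 37 C with DMSO-dissolved compounds.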

[3] = qHTS assay to identify small molecule antagonists of the peroxisome proliferator-activated receptor delta (PPARd) signaling pathway - cell viability counter screen (AID 743213); also: nearly all actives have a fitted effect of over 50% in size
Outline: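 CellTiter-Glo was added to PPARd-bla HEK293H wells following 17 h compound treatment in the presence of 300 nM L165041. Luminescence was recorded after 30 min at room temperature.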

[4] = qHTS assay to identify small molecule agonists of the farnesoid-X-receptor (FXR) signaling pathway - cell viability counter screen (AID 743218); also: nearly all actives have a fitted effect of over 45% in size
Outline: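 Viability counter screen in the same wells: CellTiter-Glo luminescence, 30 min room-temperature incubation, measured after the beta-lactamase read. Cells were GeneBLAzer FXR-UAS-bla HEK 293T, compound-treated 16 h at 37C.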

[5] = qHTS assay to identify small molecule antagonists of the farnesoid-X-receptor (FXR) signaling pathway - cell viability counter screen (AID 743221; active = well fitted cell-killing curve with a large enough effect in the repeat runs, not every such curve was filed as active; also: nearly all actives have a fitted effect of over 50% in size)
Outline: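 GeneBLAzer FXR-UAS-bla HEK 293T cells, compound plus chenodeoxycholic acid (50 uM final), 16 h at 37 C. CellTiter-Glo added to the same wells after the beta-lactamase read; luminescence read after 30 min at room temperature as viability.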

[6] = qHTS assay to identify small molecule agonists of the vitamin D receptor (VDR) signaling pathway - cell viability counter screen (AID 743224); also: series mostly up to about 63 µM; nearly all actives have a fitted effect of over 50% in size
Outline: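 Counter screen run in the same wells as the VDR-bla reporter assay: CellTiter-Glo luminescence, 30 min at room temperature, after 16 h compound treatment at 37C of cells pre-plated for 4 h.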

[7] = qHTS assay to identify small molecule antagonists of the vitamin D receptor (VDR) signaling pathway - cell viability counter screen (AID 743225); also: nearly all actives have a fitted effect of over 50% in size
Outline: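 VDR-UAS-bla HEK 293T cells were plated and incubated 4 h at 37C, then dosed with compound plus 3 nM (final) 1-alpha,25-dihydroxyvitamin D3 for 16 h. After the 2 h beta-lactamase read, viability in the same wells was read as CellTiter-Glo luminescence after 30 min at room temperature.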

[8] = qHTS assay to identify small molecule agonists of the NFkB signaling pathway (AID 1159509; active = well fitted curve in the direction sought with a large enough effect in the signal ratio in the repeat runs, not every such curve was filed as active; the % refers to the signal ratio; also: series mostly up to about 61 µM)
Outline: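 Readout: FRET fluorescence, 405 nm excitation, 460/530 nm emission; beta-lactamase expression disrupts FRET. Cells: ME-180 stably carrying NF-kB-driven bla reporter. Compound exposure 5 hr, 37 C, 5% CO2.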

[9] = qHTS assay to identify small molecule agonists of the NFkB signaling pathway - cell viability counter screen (AID 1159515; calls by dose curve; also: series mostly up to about 61 µM; nearly all actives have a fitted effect of over 55% in size)
Outline: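 Read by CellTiter-Glo luminescence (30 min, room temperature) in the wells also used for the beta-lactamase FRET read. ME-180 NFkB-bla cells at 2,000 per well were plated overnight, then exposed to compound for 5 hr at 37 C.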

[10] = qHTS assay to identify small molecule agonists of the endoplasmic reticulum stress response signaling pathway (AID 1159516; active = well fitted activation curve with a large enough effect in the signal ratio in the repeat runs, not every such curve was filed as active; the % refers to the signal ratio)
Outline: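 Ratiometric FRET readout (405 nm excitation; 460 and 530 nm emission) of a beta-lactamase gene driven by the ER stress response element, after 2 hr substrate loading. HeLa ESRE-bla cells were seeded overnight and treated with compounds for only 5 hr at 37 C.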

[11] = qHTS assay to identify small molecule agonists of the endoplasmic reticulum stress response signaling pathway - cell viability counter screen (AID 1159517; calls by dose curve)
Outline: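 Steps: seed 1,500 ESRE-bla HeLa cells per well; incubate overnight at 37 C, 5% CO2; add compounds in DMSO for 5 hr; run FRET substrate 2 hr RT; add CellTiter-Glo, wait 30 min, read luminescence.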

[12] = qHTS assay to identify small molecule antagonists of the retinoid-related orphan receptor gamma (ROR-gamma) signaling pathway - cell viability counter screen (AID 1159520); also: nearly all actives have a fitted effect of over 50% in size
Outline: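 Tet-on ROR gamma CHO cells were given compounds for 2 hr, then doxycycline hyclate at 1 uM final, and incubated 16 hr at 37 C. Viability was measured as ATP content by CellTiter-Glo luminescence.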

[13] = qHTS assay to identify small molecule agonists of the AP-1 signaling pathway - cell viability counter screen (AID 1159525; calls by dose curve; also: nearly all actives have a fitted effect of over 55% in size)
Outline: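 Same-well cytotoxicity counter screen of the Tox21 10K library in ME-180 cells. The readout is ATP-dependent luminescence after 5 h compound treatment. Data are normalised to DMSO and tetra n-octyl ammonium bromide controls.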

[14] = molecular target: Bile acid receptor (Homo sapiens) (UniProt Q96RI1); test: qHTS assay to identify small molecule antagonists of the farnesoid-X-receptor (FXR) signaling pathway (AID 743217; active = well fitted inhibition curve with a large enough effect in the signal ratio in the repeat runs, not every such curve was filed as active; the % refers to the signal ratio)
Outline: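 Antagonist mode: chenodeoxycholic acid at 50 uM final stimulates a UAS-driven beta-lactamase reporter in HEK 293T FXR-bla cells during 16 h, 37C compound exposure. Read-out is FRET substrate fluorescence after 2 h at room temperature.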

[15] = molecular target: Bile acid receptor (Homo sapiens) (UniProt Q96RI1); test: qHTS assay to identify small molecule agonists of the farnesoid-X-receptor (FXR) signaling pathway (AID 743220; active = well fitted activation curve with a large enough effect in the signal ratio in the repeat runs, not every such curve was filed as active; the % refers to the signal ratio)
Outline: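 FXR-UAS-bla HEK 293T cells carrying a UAS-driven beta-lactamase reporter were plated for 5 h at 37C/5% CO2, then exposed to DMSO-dissolved Tox21 10K compounds for 16 h at 37C. A LiveBLAzer B/G FRET substrate was loaded for 2 h at room temperature before fluorescence reading.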

[16] = molecular target: Vitamin D3 receptor (Homo sapiens) (UniProt P11473); test: qHTS assay to identify small molecule antagonists of the vitamin D receptor (VDR) signaling pathway (AID 743223; active = well fitted inhibition curve with a large enough effect in the signal ratio in the repeat runs, not every such curve was filed as active; the % refers to the signal ratio)
Outline: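 VDR-bla cells were treated with compound plus 3 nM final 1alpha,25-dihydroxyvitamin D3 for 16 h at 37C. Beta-lactamase reporter read by B/G FRET substrate fluorescence after 2 h at room temperature. qHTS format.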

[17] = qHTS assay to identify small molecule agonists of the AP-1 signaling pathway (AID 1159526; calls by dose curve)
[18] = molecular target: Peroxisome proliferator-activated receptor delta (Homo sapiens) (UniProt Q03181); test: qHTS assay to identify small molecule antagonists of the peroxisome proliferator-activated receptor delta (PPARd) signaling pathway (AID 743215; active = well fitted inhibition curve with a large enough effect in the signal ratio in the repeat runs, not every such curve was filed as active; the % refers to the signal ratio;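 also: cells stimulated with agonist L165041 at 300 nM final during compound exposure; series mostly up to about 62 µM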)
Outline: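 Agonist L165041 (300 nM final) added with compound to PPARd-bla HEK293H UAS-bla reporter cells; 17 h incubation at 37 C. Read-out: LiveBLAzer FRET substrate, 2 h at room temperature, fluorescence intensity.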

[19] = molecular target: Vitamin D3 receptor (Homo sapiens) (UniProt P11473); test: qHTS assay to identify small molecule agonists of the vitamin D receptor (VDR) signaling pathway (AID 743222; calls by dose curve)
Outline: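 Agonist mode, beta-lactamase reporter: fluorescence from LiveBLAzer B/G FRET substrate (2 h, room temperature) read after 16 h compound treatment at 37 C of VDR-bla cells, which were pre-incubated 4 h after seeding.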

[20] = molecular target: Nuclear receptor ROR-gamma (Homo sapiens) (UniProt P51449); test: qHTS assay to identify small molecule antagonists of the retinoid-related orphan receptor gamma (ROR-gamma) signaling pathway (AID 1159521)
Outline: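 Tet-on ROR-gamma CHO cells with ROR response element-luciferase reporter; compounds added 2 hr before 1 uM doxycycline induction, then 16 hr at 37 C. Antagonism scored as decreased ONE-Glo luminescence.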

Measured: Potency

Vitamin D3 receptor (Homo sapiens), sequence (P11473 whole entry, looked up): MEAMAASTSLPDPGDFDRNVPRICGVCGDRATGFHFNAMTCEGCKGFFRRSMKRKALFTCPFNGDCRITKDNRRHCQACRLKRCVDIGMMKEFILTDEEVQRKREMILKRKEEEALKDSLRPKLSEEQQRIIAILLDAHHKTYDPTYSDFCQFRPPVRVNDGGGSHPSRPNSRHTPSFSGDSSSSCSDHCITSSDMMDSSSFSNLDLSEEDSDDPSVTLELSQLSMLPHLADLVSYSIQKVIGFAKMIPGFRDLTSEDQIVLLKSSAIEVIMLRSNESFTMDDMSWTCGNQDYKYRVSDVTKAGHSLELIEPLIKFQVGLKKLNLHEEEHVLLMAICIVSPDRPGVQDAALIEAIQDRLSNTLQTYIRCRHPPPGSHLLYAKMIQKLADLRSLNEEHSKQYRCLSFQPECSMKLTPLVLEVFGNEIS
Peroxisome proliferator-activated receptor delta (Homo sapiens), sequence (Q03181 whole entry, looked up): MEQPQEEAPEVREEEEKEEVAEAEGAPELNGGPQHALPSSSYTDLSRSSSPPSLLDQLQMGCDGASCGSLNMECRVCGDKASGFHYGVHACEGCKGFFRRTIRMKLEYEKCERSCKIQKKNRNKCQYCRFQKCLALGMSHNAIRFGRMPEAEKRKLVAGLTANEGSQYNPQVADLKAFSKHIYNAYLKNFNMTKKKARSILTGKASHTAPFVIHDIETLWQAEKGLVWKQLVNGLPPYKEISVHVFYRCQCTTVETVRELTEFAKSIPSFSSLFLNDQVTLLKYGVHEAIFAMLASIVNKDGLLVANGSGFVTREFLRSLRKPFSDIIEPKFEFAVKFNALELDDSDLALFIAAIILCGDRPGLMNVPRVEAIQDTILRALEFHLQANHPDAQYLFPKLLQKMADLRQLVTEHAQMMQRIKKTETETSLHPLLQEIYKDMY
Bile acid receptor (Homo sapiens), sequence (Q96RI1 whole entry, looked up): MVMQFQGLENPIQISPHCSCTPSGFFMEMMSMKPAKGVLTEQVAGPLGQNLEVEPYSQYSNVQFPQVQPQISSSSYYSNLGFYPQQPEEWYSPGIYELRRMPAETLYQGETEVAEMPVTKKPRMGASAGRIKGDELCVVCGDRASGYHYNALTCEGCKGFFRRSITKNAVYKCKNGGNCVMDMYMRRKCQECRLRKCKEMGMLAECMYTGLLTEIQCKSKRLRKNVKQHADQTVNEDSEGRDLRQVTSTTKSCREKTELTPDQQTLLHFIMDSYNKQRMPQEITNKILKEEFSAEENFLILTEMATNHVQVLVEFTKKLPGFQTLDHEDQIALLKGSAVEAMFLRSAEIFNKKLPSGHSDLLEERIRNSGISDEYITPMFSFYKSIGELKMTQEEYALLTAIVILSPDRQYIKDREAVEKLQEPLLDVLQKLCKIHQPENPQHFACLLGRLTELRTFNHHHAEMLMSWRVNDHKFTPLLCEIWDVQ

COCC(O)CO (configuration not stated)
not listed: [14] | [15] | [16] | [17] | [18] | [19] | [20]
inactive: all other assays above

C[Si](NC1CCCCC1)(NC1CCCCC1)NC1CCCCC1
not listed: [5] | [13] | [18] | [19] | [20]
inactive: all other assays above

CC(C)(CCl)c1ccccc1
not listed: [6] | [12]
inactive: all other assays above

OCC1CC=CCC1 (configuration not stated)
not listed: [1] | [4] | [12] | [14] | [15]
inactive: all other assays above

O=C(Nc1ccccc1)Nc1ccccc1
not listed: [4] | [5] | [12] | [14] | [15] | [16] | [19]
inactive: all other assays above

CC1CC(=O)NN=C1c1ccc(NCC(C)(C)NCC(O)COc2cc(Cl)ccc2C#N)cc1 (configuration not stated)
not listed: [2] | [3] | [14] | [16] | [17] | [18] | [19] | [20]
inactive: all other assays above

CN1C(=O)CC(C)(c2ccccc2)C1=O (configuration not stated)
not listed: [14] | [15] | [17] | [18] | [20]
inactive: all other assays above

NC(=O)N(O)[C@@H]1COc2cc(OCc3ccccc3)ccc21
not listed: [12] | [14] | [17] | [19]
inactive: all other assays above

Source: PubChem BioAssay (Tox21)
